Assay outcomes as filed in PubChem BioAssay.
The list is not random: actives were taken first. Their share in the collection is about 2.6%.
TPT1 inhibitor – C. albicans TPT1 enzyme inhibition | inhibition, % at 5 µM | 300,000 tested, 0.81% active | recombinant caTPT1, FP RNA substrate dephosphorylation;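 active = inhibition above the mean of all tested compounds plus 3 SD, set per screening campaign, cut at about 24% in these data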;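 also: plate controls were DMSO alone for no effect and ferristatin control at 100 nM for full effect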
IDE act – boosts human insulin-degrading enzyme activity in HEK cells; AID 493087; FAbeta-B cleavage, fluorescence polarization; 0% vehicle, 100% cell-free pure enzyme wells; 340,000 tested, 0.073% active; P14735; activation, % at 5.96 µM;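 active = activation above the mean of all tested compounds plus 3 SD, set per screening campaign, cut at about 17% in these data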
Target sequence (P14735 whole entry, looked up): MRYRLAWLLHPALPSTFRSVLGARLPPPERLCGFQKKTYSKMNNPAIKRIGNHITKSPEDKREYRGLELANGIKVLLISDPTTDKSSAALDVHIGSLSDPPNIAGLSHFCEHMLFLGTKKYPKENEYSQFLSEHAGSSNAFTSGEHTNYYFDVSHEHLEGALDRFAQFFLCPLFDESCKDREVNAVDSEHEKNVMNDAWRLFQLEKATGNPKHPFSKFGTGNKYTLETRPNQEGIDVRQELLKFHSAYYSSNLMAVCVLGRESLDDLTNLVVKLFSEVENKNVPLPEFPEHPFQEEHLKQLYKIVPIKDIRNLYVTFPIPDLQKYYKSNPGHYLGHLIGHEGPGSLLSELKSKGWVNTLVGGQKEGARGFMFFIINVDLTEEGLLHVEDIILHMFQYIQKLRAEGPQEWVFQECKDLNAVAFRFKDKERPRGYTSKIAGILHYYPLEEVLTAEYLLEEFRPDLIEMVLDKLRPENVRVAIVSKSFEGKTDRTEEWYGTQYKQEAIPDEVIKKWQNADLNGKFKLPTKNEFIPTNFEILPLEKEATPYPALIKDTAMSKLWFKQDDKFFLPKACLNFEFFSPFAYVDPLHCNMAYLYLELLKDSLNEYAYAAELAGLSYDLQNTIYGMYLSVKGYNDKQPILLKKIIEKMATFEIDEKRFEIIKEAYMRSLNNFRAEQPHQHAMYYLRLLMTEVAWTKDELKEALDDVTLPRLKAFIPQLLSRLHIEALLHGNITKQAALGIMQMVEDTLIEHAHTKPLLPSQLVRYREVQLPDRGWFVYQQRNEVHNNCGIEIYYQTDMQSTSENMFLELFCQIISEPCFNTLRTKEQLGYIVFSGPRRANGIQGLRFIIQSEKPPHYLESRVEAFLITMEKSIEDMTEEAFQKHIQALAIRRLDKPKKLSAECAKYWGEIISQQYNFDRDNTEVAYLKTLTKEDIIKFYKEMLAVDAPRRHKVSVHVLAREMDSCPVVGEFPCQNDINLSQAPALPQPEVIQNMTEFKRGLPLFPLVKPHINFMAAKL
CRFBP-R2 agonist – CRF-BP/CRF-R2 complex agonism | activation, % at 13.2 µM | 350,000 tested, 0.46% active | HEK293 CRF-R2/CRF-BP, calcium dye fluorescence (FLIPR); percent of saturating CRF peptide response;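 active = activation of at least 50%, plus an integration ratio under a set limit after plate pattern correction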;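 also: plate controls were neutral control wells without compound for no effect and CRF at EC100 for full effect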
IDE cell inh – inhibits human insulin-degrading enzyme in HEK cells; P14735; FAbetaB cleavage, fluorescence polarization; inhibition, % at 5.59 µM; 320,000 tested, 0.41% active;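 active = percent inhibition above the average of all tested compounds plus 3 SD, set per screening campaign, cut at about 16% in these data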;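 also: IDE supplied by intact live HEK cells; FP after avidin binding of uncleaved biotin substrate so inhibition keeps polarization high; 0% = DMSO wells and 100% = 60 µM reference IDE inhibitor Ii1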
Myeloid diff 2 – myeloid differentiation induction | ER-HoxA9 myeloid progenitors, lysozyme-GFP differentiation, flow cytometry | calls only at 10 µM | 360,000 tested, 1% active | AID 624256;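 active = normalized GFP-positive differentiation at or above the plate's own cutoff, the solvent-only control mean plus 3 SD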;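 also: cells exposed to compound for four days before flow analysis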
CRFR2-BP antag – antagonists of CRF-binding protein/CRF-R2 receptor complex | HEK293 CRF-R2/CRF-BP, CRF-induced calcium fluorescence | inhibition, % at 11.8 µM | 350,000 tested, 0.59% active | AID 588475;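 active = inhibition of the ligand-induced calcium signal above about 50% at the single tested concentration, limit read from the data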
Starred values were filed as active, the others as inactive; i = inactive; u = inconclusive; x = not tested or not shown; + = active, no number.

SMILES	TPT1 inhibitor	IDE act	CRFBP-R2 agonist	IDE cell inh	Myeloid diff 2	CRFR2-BP antag
COc1ccc(C(N)c2csc(Nc3nncc4ccccc34)n2)cc1 (centres undefined)	x	x	x	x	+	x
CC1CC(C)CN(C(=O)CN2C(=O)NC3(CCCCCC3)C2=O)C1 (centres undefined)	x	-1.2	-2.1	0.7	i	-3.9
CCOc1ccc(-c2nc3n(c(=O)c2C#N)CCCS3)cc1	1.8	0.5	0.1	4.9	+	-3.1
O=C(NC(Nc1nc2ccc([N+](=O)[O-])cc2s1)(C(F)(F)F)C(F)(F)F)c1cccnc1	6.2	1.9	57.2*	-10.5	i	59.9*
O=C(CCCc1cccs1)Nc1ccc2c(c1)OCO2	1.4	2.5	1.8	5.1	i	58.5*
Cc1ccc(N/C(N)=N/c2nc(C)cc(C)n2)cc1	-1.1	3.9	55.3*	-0.3	i	-48.5
O=C1c2ccc(Cl)cc2S(=O)(=O)c2cccc(C(=O)N3CCC(Cc4ccccc4)CC3)c21	x	4.3	-0.5	-0.2	i	3.9
Cc1ncn(C23CC4CC(CC(C4)C2)C3)n1	-0.1	-7.3	6.6	2.1	i	57.7*
CCCCC1=CC2=C(c3ccco3)C(=O)C(C)(OC(=O)c3ccc(OC)cc3)C(=O)C2=CN1CC(C)C (centres undefined)	0.6	-0.1	3.7	-2.7	i	0.7
Cc1onc(-c2ccccc2)c1C(=O)NNC(=S)NC(=O)c1ccc(Cl)cc1Cl	-1.2	2.2	217.4*	-0.5	i	-137.4
CCn1cc(CN2CCC(n3nccc3NC(=O)C(OC)c3ccccc3)CC2)cn1 (centres undefined)	-3.4	-6.1	1.4	4.6	i	-3.7
Oc1ccccc1C=NN=Cc1c(O)ccc2ccccc12	x	3.1	143.6*	x	i	-116.4
O=C(CCC(=O)c1cccs1)NC(c1ccccc1)c1ccccc1	0.1	-3.4	-1.1	7.0	i	10.4
CC(C)OCCCNC(=O)c1cccc2c1C(=O)c1ccc(Cl)cc1S2(=O)=O	x	-1.1	-1.1	1.6	i	-2.8
C=CCN1C(=O)S/C(=C/c2ccc(Sc3nc4ccccc4[nH]3)o2)C1=O	-1.4	2.9	4.7	-0.1	i	-22.7
CCOC(=O)c1c(-c2ccc(OC)c(OC)c2)csc1NC(=O)C1CCCO1 (centres undefined)	-0.3	-1.4	-6.1	-2.7	i	60.5*
CCOc1cc(C2C(C#N)=C(N)OC3=C2C(=O)CC(C)(C)C3)cc([N+](=O)[O-])c1O (centres undefined)	-1.2	5.0	4.5	-3.1	i	-14.9
COc1ccc(Cl)cc1NC(=O)c1ccoc1C	-1.0	1.4	-1.6	6.1	i	80.3*
Cc1cccc(N/C(N)=N/c2nc(C)cc(C)n2)c1	3.9	8.1	81.1*	-5.7	i	-52.6
CCCC(=NCc1ccccc1)C1=C(O)C(C(=O)OC)C(C)(C)CC1=O (centres undefined)	-1.8	-5.8	-0.5	8.5	i	20.3
Cc1ccc(C(=O)NCc2ccccn2)cc1NC1=NC2CS(=O)(=O)CC2S1 (centres undefined)	3.4	4.8	0.4	-0.1	i	-1.0
Cc1cnc(NC(=O)CSc2ncc(-c3ccccc3)n2Cc2ccco2)s1	-1.4	2.6	60.1*	2.8	i	-58.9
Cc1ccc(C)c(S(=O)(=O)ON2C(=O)c3ccccc3C2=O)c1	-1.6	0.1	1.5	2.9	i	62.7*
COc1ccc(C2Nc3ccc(Br)cc3C(c3ccccc3)N2CC(=O)O)cc1 (centres undefined)	-3.1	8.1	-6.3	2.5	i	86.5*
Cc1[nH]c2ccccc2c1C(=O)CSc1ccc(Cl)cc1	4.1	7.4	-1.8	9.9	i	-8.4
SMILES	TPT1 inhibitor	IDE act	CRFBP-R2 agonist	IDE cell inh	Myeloid diff 2	CRFR2-BP antag
CCN1C(=O)/C(=C\N2CCCc3ccccc32)SC1=S	1.1	6.2	3.2	-4.0	i	-5.1
O=S(=O)([N-]c1nc2ccccc2nc1-[n+]1ccc(-c2ccncc2)cc1)c1ccccc1	-67.4	7.3	223.9*	-3.6	i	-99.3
Cc1ccc(C)c(NC(=O)COC(=O)CCC(=O)c2cccs2)c1	-0.2	0.7	-1.7	0.1	+	8.4
CCCCC(CC)CN=C(N)NC(N)=NCCCCCCN=C(N)NC(N)=NCC(CC)CCCC (centres undefined)	-0.7	13.2	112.0*	-13.4	u	-70.5
O=C(/C=C/c1ccc([N+](=O)[O-])cc1)Nc1cccc(C(=O)Nc2ccccc2C(=O)O)c1	-1.7	5.1	-0.5	1.9	+	13.4
O=P(c1ccccc1)(c1ccccc1)c1cc(S(=O)(=O)O)ccc1O	x	-2.6	115.0*	x	i	-72.8
COC(=O)c1cc(NC(=O)Cc2coc3cc(OC)ccc23)cc(C(=O)OC)c1	-2.1	-5.3	-0.4	10.6	i	5.6
CN(C)C=Nc1ncc2c([nH]c3ccccc32)c1C#N	0.0	9.4	-2.2	-3.2	i	-4.2
CCCC(=O)NCC(c1cccs1)S(=O)(=O)c1ccc(Cl)cc1 (centres undefined)	4.0	1.9	2.8	0.6	+	-13.6
CCN(CC)C(=O)c1c(C)nc2ccccn12	1.2	1.7	-7.8	-3.8	i	85.4*
O=C(CSC1=NNC(c2ccccn2)S1)Nc1ccccc1 (centres undefined)	-2.3	-3.3	0.2	24.9*	i	1.4
COc1cc(OC)cc(C(=O)NNC(=O)CCC(=O)c2cc(C)sc2C)c1	x	-0.5	-2.3	2.1	i	12.7
COc1cccc(NC(=O)CN2C(=O)c3cccnc3Oc3ccc(Cl)cc32)c1	7.4	1.1	-0.1	-1.5	i	-5.7
CCCN(CCC)CC(O)Cn1cc(/C=C/C(=O)c2ccccc2)c2ccccc21 (centres undefined)	x	4.4	8.2	x	i	-17.3
COC(=O)c1c(-c2ccc(F)cc2)csc1NC(=O)C1CCCO1 (centres undefined)	1.7	0.8	-0.3	-5.8	i	0.9
O=C(O)c1cccc2c1C(=O)N(Cc1ccccc1)C2	-2.2	4.9	0.2	-1.1	i	63.1*
O=C(Nc1cc(-c2ccccc2)sc1C(=O)O)c1cccc(F)c1	x	-2.6	-0.6	x	i	72.8*
O=[N+]([O-])c1ccc(N/N=C/c2sc(N3CCOCC3)nc2-c2ccccc2)c(S(=O)(=O)Nc2ccccc2Cl)c1	x	0.6	66.9*	x	i	-39.4
CCCCCCSc1ccc([C@@H]2[C@H]3C(=O)N(C)C(=O)[C@H]3[C@]3(C(=O)OC)CCCCN23)cc1OC	5.3	-0.6	1.7	-1.2	+	0.9
CCN(CC(=O)Nc1ccc(OC)cc1)C(=O)c1cc(S(=O)(=O)N2CCOCC2)ccc1N1CCCC1	0.7	4.7	-1.6	2.0	i	69.9*
Cc1cc(-n2c(C)cc(C(=O)CSc3nc4ccccc4c(=O)n3Cc3ccco3)c2C)no1	0.8	6.2	68.2*	-2.6	i	-50.7
O=C(NC1CCN(Cc2ccc(Cl)cc2Cl)CC1)c1ccccc1	-3.3	3.1	2.1	4.6	i	-28.6
O=C(NC(=S)Nc1ccc(-c2ccccc2)cc1)c1ccccc1	x	-5.4	0.0	x	i	-9.5
CC(C)(C)n1ncc2c(=O)n(CC(=O)NCc3ccc(F)cc3)cnc21	-3.2	2.5	3.2	1.0	+	7.3
